Results from PubChem BioAssay (NCI).
The panel holds about 83,000 compounds, 20% with a hit somewhere; the sample as a whole holds those more often.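 Plates (96-well) were seeded with cells, treated with compound at one concentration, and incubated for 48 hours before percent growth was determined.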 Calls of active or inactive are those of the source. The calls were made as follows: active = growth percent below 10; inactive = the rest.

Assays:
Test in all cases: NCI-60 one-dose screen, 48 h (100 = growth as untreated, 0 = no growth, -100 = all killed)
Settings in all cases: 10 µM unless noted
SK-MEL-2 melanoma = tested on: SK-MEL-2 melanoma
SN12C renal = tested on: SN12C renal
UO-31 renal = tested on: UO-31 renal
TK-10 renal = tested on: TK-10 renal
ACHN renal = tested on: ACHN renal
CAKI-1 renal = tested on: CAKI-1 renal
A498 renal = tested on: A498 renal
CCRF-CEM leukemia = tested on: CCRF-CEM leukemia
MOLT-4 leukemia = tested on: MOLT-4 leukemia

Measured: growth

Ic1cccs1
inactive: SK-MEL-2 melanoma 97.9% | SN12C renal 98.9% | UO-31 renal 90.5% | TK-10 renal 95.8% | ACHN renal 103% | CAKI-1 renal 101% | A498 renal 96.5% | CCRF-CEM leukemia 96% | MOLT-4 leukemia 98.9%

Nc1ccc2ccccc2c1-c1c(N)ccc2ccccc12
inactive: SK-MEL-2 melanoma 15.5% | SN12C renal 37% | UO-31 renal 40.8% | TK-10 renal 34.9% | ACHN renal 38.8% | CAKI-1 renal 28.6% | A498 renal 14.6% | CCRF-CEM leukemia 12.9% | MOLT-4 leukemia 17.4%

CCN(Cc1ccc(Cl)c(Cl)c1)c1ccc2nc(N)nc(N)c2c1C
active: SK-MEL-2 melanoma -78% | SN12C renal -75.6% | UO-31 renal -82.7% | TK-10 renal -84.3% | ACHN renal -95.6% | CAKI-1 renal -67% | A498 renal -78.2% | CCRF-CEM leukemia -5.59% | MOLT-4 leukemia -59.5%

CCOC(=O)CSCCC#N
inactive: SK-MEL-2 melanoma 105% | SN12C renal 97.9% | UO-31 renal 98.8% | TK-10 renal 101% | ACHN renal 95.2% | CAKI-1 renal 96% | A498 renal 83.1% | CCRF-CEM leukemia 102% | MOLT-4 leukemia 91.5%

CCCC(=O)c1cccs1
inactive: SK-MEL-2 melanoma 115% | SN12C renal 95.6% | UO-31 renal 98% | TK-10 renal 101% | ACHN renal 103% | CAKI-1 renal 99.7% | A498 renal 61% | CCRF-CEM leukemia 102% | MOLT-4 leukemia 100%

CS(=O)(=O)c1ccc(/C=C\C(=O)O)cc1
inactive: SK-MEL-2 melanoma 109% | SN12C renal 103% | UO-31 renal 83.5% | TK-10 renal 101% | ACHN renal 108% | CAKI-1 renal 98.2% | A498 renal 48.6% | CCRF-CEM leukemia 101% | MOLT-4 leukemia 111%

OCCc1ccc(Cl)cc1
inactive: SK-MEL-2 melanoma 99.3% | SN12C renal 94.9% | UO-31 renal 90.5% | TK-10 renal 94.7% | ACHN renal 105% | CAKI-1 renal 92.7% | A498 renal 106% | CCRF-CEM leukemia 96.9% | MOLT-4 leukemia 109%

Cc1ccc(NC(=S)N2CCOCC2)cc1C
inactive: SK-MEL-2 melanoma 100% | SN12C renal 99.4% | UO-31 renal 66.3% | TK-10 renal 103% | ACHN renal 99.2% | CAKI-1 renal 101% | A498 renal 105% | CCRF-CEM leukemia 109% | MOLT-4 leukemia 100%

C1=NCCc2ccccc21
inactive: SK-MEL-2 melanoma 99.7% | SN12C renal 102% | UO-31 renal 84.3% | TK-10 renal 119% | ACHN renal 101% | CAKI-1 renal 99.7% | A498 renal 59.9% | CCRF-CEM leukemia 96.8% | MOLT-4 leukemia 101%

C=COC(=O)C(C)(C)C
inactive: SK-MEL-2 melanoma 94.7% | SN12C renal 93.6% | UO-31 renal 84.5% | TK-10 renal 98.6% | ACHN renal 108% | CAKI-1 renal 92.2% | A498 renal 95.1% | CCRF-CEM leukemia 91.9% | MOLT-4 leukemia 92.5%

O=C1C=CC(=O)C2=C1CCCC2
inactive: SK-MEL-2 melanoma 110% | SN12C renal 98.7% | UO-31 renal 70.9% | TK-10 renal 132% | ACHN renal 90% | CAKI-1 renal 79% | A498 renal 132% | CCRF-CEM leukemia 18.8% | MOLT-4 leukemia 31.1%

O=c1n(CC2CO2)c(=O)n(CC2CO2)n1CC1CO1 (centres undefined)
inactive: SK-MEL-2 melanoma 41.1% | SN12C renal 69.7% | UO-31 renal 51% | TK-10 renal 74.2% | ACHN renal 22.3% | CAKI-1 renal 28.6% | A498 renal 85.2% | CCRF-CEM leukemia 37.5% | MOLT-4 leukemia 19.2%

CC1(C)CCC(C)(C)NC(=S)N1
inactive: SK-MEL-2 melanoma 94.1% | SN12C renal 97.1% | UO-31 renal 88.2% | TK-10 renal 98% | ACHN renal 104% | CAKI-1 renal 100% | A498 renal 112% | CCRF-CEM leukemia 102% | MOLT-4 leukemia 97.5%

CCCCNc1ccc(-c2ccc(NCCCC)cc2)cc1
inactive: SK-MEL-2 melanoma 101% | SN12C renal 81.4% | UO-31 renal 58.8% | TK-10 renal 92% | ACHN renal 71.1% | CAKI-1 renal 64.8% | A498 renal 59.7% | CCRF-CEM leukemia 51.9% | MOLT-4 leukemia 68.8%

CC(=O)c1cccs1
inactive: SK-MEL-2 melanoma 112% | SN12C renal 96.8% | UO-31 renal 106% | TK-10 renal 103% | ACHN renal 102% | CAKI-1 renal 102% | A498 renal 76.6% | CCRF-CEM leukemia 113% | MOLT-4 leukemia 95.4%

CCN(C(C)=O)c1ccc([N+](=O)[O-])cc1
inactive: SK-MEL-2 melanoma 107% | SN12C renal 105% | UO-31 renal 89.7% | TK-10 renal 93% | ACHN renal 113% | CAKI-1 renal 102% | A498 renal 82.5% | CCRF-CEM leukemia 98.9% | MOLT-4 leukemia 95.6%

C/C(=N\N=C(/C)c1cccc([N+](=O)[O-])c1)c1cccc([N+](=O)[O-])c1
inactive: SK-MEL-2 melanoma 90.8% | SN12C renal 81.7% | UO-31 renal 92.8% | TK-10 renal 90.8% | ACHN renal 99.4% | CAKI-1 renal 99.5% | A498 renal 97.9% | CCRF-CEM leukemia 96.5% | MOLT-4 leukemia 102%

Cc1[nH]nc(C(N)=O)c1[N+](=O)[O-]
inactive: SK-MEL-2 melanoma 119% | SN12C renal 98.4% | UO-31 renal 96.8% | TK-10 renal 106% | ACHN renal 99.3% | CAKI-1 renal 102% | A498 renal 78.4% | CCRF-CEM leukemia 105% | MOLT-4 leukemia 109%

COc1ccc(C2CC(c3ccccc3)=Nc3ccccc3S2)cc1 (centres undefined)
inactive: SK-MEL-2 melanoma 85.6% | SN12C renal 103% | UO-31 renal 57.5% | TK-10 renal 113% | ACHN renal 103% | CAKI-1 renal 84% | A498 renal 91.8% | CCRF-CEM leukemia 85.2% | MOLT-4 leukemia 77.6%

Nc1nc2nnc(-c3ccccc3)c(-c3ccccc3)n2n1
inactive: SN12C renal 94.7% | UO-31 renal 106% | TK-10 renal 121% | ACHN renal 98.1% | CAKI-1 renal 96.2% | A498 renal 87.4% | CCRF-CEM leukemia 102% | MOLT-4 leukemia 103%
active: SK-MEL-2 melanoma -2.91%

NC(=O)NCCO
inactive: SK-MEL-2 melanoma 108% | SN12C renal 101% | UO-31 renal 94.1% | TK-10 renal 96.5% | ACHN renal 107% | CAKI-1 renal 95.2% | A498 renal 77.1% | CCRF-CEM leukemia 85% | MOLT-4 leukemia 96.3%

CNc1ccccc1C(=O)N/N=C/C=C/c1ccccc1
active: SK-MEL-2 melanoma 3.74% | A498 renal -8.31%
inactive: SN12C renal 48.7% | UO-31 renal 43.8% | TK-10 renal 31.1% | ACHN renal 58.2% | CAKI-1 renal 12.7% | CCRF-CEM leukemia 12% | MOLT-4 leukemia 18.5%

O=C(c1cccc(C(=O)c2ccc3c4c(cccc24)C(=O)N(c2ccccc2)C3=O)c1)c1ccc2c3c(cccc13)C(=O)N(c1ccccc1)C2=O
inactive: SK-MEL-2 melanoma 111% | SN12C renal 92.4% | UO-31 renal 89.8% | TK-10 renal 115% | ACHN renal 102% | CAKI-1 renal 100% | A498 renal 86.7% | CCRF-CEM leukemia 89.9% | MOLT-4 leukemia 90.9%

OCC1OC(n2ccc3c2ncn2ncnc32)C(O)C1O (centres undefined)
inactive: SK-MEL-2 melanoma 67.7% | SN12C renal 27.5% | UO-31 renal 27.6% | TK-10 renal 22.2% | ACHN renal 29% | CAKI-1 renal 43.5% | CCRF-CEM leukemia 14.1% | MOLT-4 leukemia 16.1%
active: A498 renal -5.58%

N#Cc1ccc(OC(=O)Nc2c(Cl)cc(Cl)cc2Cl)cc1
inactive: SK-MEL-2 melanoma 118% | SN12C renal 98.2% | UO-31 renal 83.1% | TK-10 renal 104% | ACHN renal 104% | CAKI-1 renal 89.7% | A498 renal 125% | CCRF-CEM leukemia 99.3% | MOLT-4 leukemia 111%

Cc1cc2c(C(C)C)c(O)c(O)c(C=Nc3ccccc3[N+](=O)[O-])c2c(O)c1-c1c(C)cc2c(C(C)C)c(O)c(O)c(C=Nc3ccccc3[N+](=O)[O-])c2c1O
inactive: SK-MEL-2 melanoma 96.6% | SN12C renal 84.9% | UO-31 renal 84% | TK-10 renal 84.2% | ACHN renal 83.3% | CAKI-1 renal 88% | A498 renal 101% | CCRF-CEM leukemia 35% | MOLT-4 leukemia 26.2%

COc1c(CNC(=O)CCl)cc2[nH]c(C)cc2c1CNC(=O)CCl
inactive: SK-MEL-2 melanoma 54.9% | SN12C renal 53.7% | UO-31 renal 60.7% | TK-10 renal 74.1% | ACHN renal 37.3% | A498 renal 84.4% | CCRF-CEM leukemia 25.6% | MOLT-4 leukemia 51%

O=Cc1ccc(F)cc1
inactive: SK-MEL-2 melanoma 129% | SN12C renal 98% | UO-31 renal 82% | TK-10 renal 113% | ACHN renal 95.6% | CAKI-1 renal 88.4% | A498 renal 103% | MOLT-4 leukemia 110%

Cc1cccc2ccccc12
inactive: SK-MEL-2 melanoma 106% | SN12C renal 100% | UO-31 renal 86.8% | TK-10 renal 103% | ACHN renal 99.7% | CAKI-1 renal 91.6% | CCRF-CEM leukemia 102%

NC(=O)OCCO
inactive: SK-MEL-2 melanoma 100% | SN12C renal 105% | UO-31 renal 87.7% | TK-10 renal 98.8% | ACHN renal 113% | CCRF-CEM leukemia 99.5% | MOLT-4 leukemia 97.7%
